Experimental data as given in PubChem BioAssay.
A number with no mark means an inactive call.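 Rule for the calls: active = viability at or below 10% of carrier control in both of two separate runs; inconclusive = viability at or below 10% in only one of the two runs; inactive = the rest.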

assay: reduced viability of SK-BR-3 breast cancer cells – cell-based, 24 h, human, pilot screen (AID 572); details: SK-BR-3 viability, CellTiter-Glo luminescence, at 10 µM, hits give low values;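 note: compound exposure lasted between 18 and 24 h rather than exactly 24 h; 100% = carrier-treated control wells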

Compound | viability
FC(F)(F)c1cccc(N2CCN(c3nnnn3-c3ccccc3)CC2)c1 | 85%
COC(=O)c1cc2oc(C)cc2n1CC(=O)Nc1ccc(C)c(C)c1 | 85.5%
Cc1cc2oc(=O)cc(C)c2c(=O)o1 | 101%
CC(Oc1ccc(Cl)cc1Cl)C(=O)Nc1ncccn1 (stereo not given) | 93.5%
CC(C(=O)NCCCN1CCOCC1)n1cccc1C(=O)c1ccccc1 (stereo not given) | 90%
CC(C)(C)NCc1cc2ccccc2[nH]c1=O | 90%
Cc1ccc(-c2noc(-c3ccccc3C(=O)NCC3CCCO3)n2)cc1 (stereo not given) | 91%
Cc1cc(Nc2ccc(C(=O)O)cc2)n2nc(C)nc2n1 | 101%
O=C(CSc1nnnn1C1CCCCC1)N1CCc2ccccc21 | 91%
Cc1cc(C)c2c(n1)nn1c(N3CCN(c4cccc(Cl)c4)CC3)cc(C)nc21 | 98.5%
CC(=O)NC(Cc1cc(C)ccc1C)C(=O)N1CCN(C(=O)Nc2ccc(C(C)=O)cc2)CC1 (stereo not given) | 102%
Cc1nnc(SCCn2c(N3CC(C)CC(C)C3)nc3c2c(=O)n(C)c(=O)n3C)s1 (stereo not given) | 106%
CC(C)CCNC(=O)NC(=O)CN1C(=O)NC2(CCCCC2)C1=O | 90%
COc1ccc(C(=O)Nc2cccc(-c3nc4ncccc4o3)c2C)cc1OC | 99%
Cc1ccc(S(=O)(=O)NCC2CCC(C(=O)NCCCN3CCOCC3)CC2)cc1 (stereo not given) | 89.5%
Cc1ccc(NC(=O)CSc2nnc(-c3ccncc3)n2C)cc1C | 90%
O=C(OCC#CCSc1nnc(-c2ccncc2)o1)c1cccs1 | 118%
O=C(NCc1cccnc1)C1c2ccccc2C(=O)N1Cc1ccco1 (stereo not given) | 94.5%
CCc1nnc(NC(=O)CSc2nnc3scc(-c4ccc(C)cc4)n23)s1 | 100%
CC(C)(C)C(=O)Oc1cc(N)n(S(=O)(=O)c2ccccc2)n1 | 93.5%

Compound | viability
Cc1cnc(NC(=O)CSc2nc3ccccc3c(=O)[nH]2)s1 | 89.5%
O=C(CCN1C(=O)c2ccccc2C1=O)OCN1C(=O)c2ccccc2C1=O | 95%
CCOC(=O)CNC(=O)c1c(C)nn(-c2ccccc2)c1Cl | 98.5%
COc1ccc(NC(=O)CN2CCN(CC(=O)Nc3cc(OC)cc(OC)c3)CC2)cc1 | 79%
CCCn1nc(NS(=O)(=O)c2ccccc2)c2cc3ccccc3nc21 | 91.5%
CCOC(=O)C1=C(C)NC(C)=C(C(=O)OCC)C1c1cc(N)ccc1OC(F)F | 78.5%
CC1=C(C(=O)OCc2ccccc2)C(c2ccc(C)o2)C2=C(CCCC2=O)N1 (stereo not given) | 72%
O=C(Nc1ccccc1-c1ccccc1)NC1CCN(CC(=O)N2CCOCC2)CC1 | 98%
CCN(C1CCCCC1)S(=O)(=O)c1ccc(OC)c(C)c1 | 99%
Cc1ccccc1N(C)S(=O)(=O)c1ccc2[nH]cc(C(=O)NCC3CCCO3)c(=O)c2c1 (stereo not given) | 83%
COc1ccc(N2C(=O)CC(N3CCN(c4ccccc4F)CC3)C2=O)cc1 (stereo not given) | 88%
COc1cc(OC)cc(-n2nnnc2SCC(=O)N2CCCC2)c1 | 87%
O=C(O)c1cc(Cl)c(Cl)cc1C(=O)N1CCCC1 | 97.5%
Nn1c(CSc2nc3ccccc3o2)nnc1CSc1nc2ccccc2o1 | 86%
CN=C1CC(C)(C)CC(=O)/C1=C(/O)CCC(=O)NC | 104%
CCOC(=O)c1ccc(NC(=O)c2ccc(NS(C)(=O)=O)cc2)cc1 | 97%
CCN(CC)CCCN(Cc1cc2cc(OC)ccc2[nH]c1=O)C(=O)Nc1ccccc1 | 90%
O=C(COC(=O)CCC(=O)c1cccs1)NCc1ccco1 | 98%
O=C(Cn1cnc2ccccc2c1=O)NCCC(=O)N1CCN(Cc2ccccc2)CC1 | 89%
CC(C)C(c1nnnn1CC1CCCO1)N1CCN(Cc2ccc3c(c2)OCO3)CC1 (stereo not given) | 102%
